In PubChem BioAssay (NCATS):
A number with no mark means an inactive call. Activity calls are given as the source filed them. Calls come from the whole dose curve; as a rule, active = well fitted curve in the direction sought with a large enough effect; inconclusive = small, poorly fitted or top-dose-only effect, or another doubt; inactive = no such curve, though single readings can be large; an effect the other way counts as inactive or inconclusive.

Key:
[1] = target: Alpha-galactosidase (Coffea arabica) (UniProt Q42656); assay: Counterscreen for Glucocerebrosidase Inhibitors: qHTS Assay for Coffee Bean alpha-Galactosidase at pH 4.5 (AID 957); conditions: purified coffee bean alpha-galactosidase, fluorogenic substrate; series mostly up to 76.9 µM
Outline: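 Coffee bean alpha-galactosidase 2 nM, substrate 4-MU-alpha-Gal 80 uM, pH 4.5 citrate/Tween-20, 20 min RT. Cpd titration 0.7 nM–77 uM. Stop pH 10, fluorescence 365/440 nm; Hill-equation AC50.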

[2] = target: Alpha-galactosidase (Coffea arabica) (UniProt Q42656); assay: Counterscreen for Glucocerebrosidase Inhibitors: qHTS Assay for Coffee Bean alpha-Galactosidase at pH 5.9 (AID 998); conditions: coffee bean alpha-galactosidase enzyme assay; series mostly up to 76.9 µM
Outline: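 Compounds were titrated from 0.7 nM to 77 uM against green coffee bean alpha-galactosidase (2 nM) using 80 uM fluorogenic 4-methylumbelliferyl substrate. After 20 min at room temperature, reactions were stopped at pH 10 and read by fluorescence.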

Chain of Alpha-galactosidase (Coffea arabica) (Q42656 whole entry, looked up): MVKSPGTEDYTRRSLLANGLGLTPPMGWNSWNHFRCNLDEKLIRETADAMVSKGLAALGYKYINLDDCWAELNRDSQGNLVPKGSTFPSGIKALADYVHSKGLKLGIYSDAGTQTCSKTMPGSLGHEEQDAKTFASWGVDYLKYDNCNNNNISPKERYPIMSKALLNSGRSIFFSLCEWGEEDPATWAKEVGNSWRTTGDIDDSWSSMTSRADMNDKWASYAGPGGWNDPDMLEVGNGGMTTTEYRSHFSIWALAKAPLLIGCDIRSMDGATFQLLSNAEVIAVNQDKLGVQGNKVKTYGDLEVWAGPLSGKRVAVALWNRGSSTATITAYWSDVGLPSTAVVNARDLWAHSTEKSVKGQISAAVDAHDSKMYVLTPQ

SMILES	outcome [1]	outcome [2]
Cc1nnc(SCC2=C(C(=O)O)N3C(=O)[C@@H](NC(=O)Cn4cnnn4)[C@@H]3SC2)s1	inactive	inactive
Cc1ccc(OC[C@H](O)[C@H](C)NC(C)C)c2c1CCC2	inactive	inactive
NS(=O)(=O)c1cc2c(cc1Cl)N[C@@H]([C@@H]1C[C@@H]3C=C[C@H]1C3)NS2(=O)=O	inactive	inactive
COc1cccc(OC)c1OCCNC[C@@H]1COc2ccccc2O1	inactive	inactive
COC(=O)c1c(-c2cc(OC)c(OC)c(OC)c2)c2ccnc(OCc3ncccn3)c2c(=O)n1Cc1ccnc(C)c1	inactive	inactive
Nc1ccn([C@@H]2O[C@@H](CO)[C@@H](O)[C@H]2O)c(=O)n1	inactive	inactive
COC(=O)[C@H]1[C@H]2C[C@H]3c4[nH]c5ccccc5c4CCN3C[C@@H]2CC[C@@H]1O	inactive	inactive
Oc1ccc([C@@H]2CNCc3sccc32)cc1O	inactive	inactive
NC(=S)c1ccc[n+]([C@@H]2O[C@@H](COP(=O)([O-])OP(=O)(O)OC[C@@H]3O[C@@H](n4cnc5c(N)ncnc54)[C@@H](OP(=O)(O)O)[C@H]3O)[C@@H](O)[C@H]2O)c1	inactive	inactive
CN(C)[C@@H]1C(=O)C(C(N)=O)=C(O)[C@]2(O)C(=O)C3=C(O)c4c(O)ccc(Cl)c4[C@H](O)[C@H]3C[C@@H]12	inactive	inactive
N[C@H](Cc1cccc(-c2ccccc2CP(=O)(O)O)c1)C(=O)O	inactive	inactive
COc1cc2nc(N3CCN(C(=O)[C@H]4COc5ccccc5O4)CC3)nc(N)c2cc1OC	inactive	inactive
CC(=O)OCC1=C(C(=O)O)N2C(=O)[C@@H](NC(=O)CSc3ccncc3)[C@@H]2SC1	inactive	inactive
CCCCC[C@H](CC(=O)NO)C(=O)N[C@@H](C(=O)N1CCC[C@H]1CO)C(C)C	inactive	inactive
O=C(c1ccccc1)c1ccc2n1CC[C@H]2C(=O)O	inactive	inactive
CC(=O)OCC1=C(C(=O)O)N2C(=O)[C@@H](NC(=O)Cc3cccs3)[C@@H]2SC1	inactive	inactive
CSc1nc(N)c2ncn([C@@H]3O[C@@H](COP(=O)(O)OP(=O)(O)O)[C@@H](O)[C@H]3O)c2n1	inactive	inactive
C[C@H](O)[C@H](O)[C@@H]1CNc2nc(N)[nH]c(=O)c2N1	inactive	inactive
CCCN1C[C@@H](CSC)C[C@H]2c3cccc4[nH]cc(c34)C[C@@H]21	inactive	inactive
Nc1c2c(nc3ccccc13)CCC[C@H]2O	inactive	inactive
N[C@H](C(=O)N[C@@H]1C(=O)N2C(C(=O)O)=C(Cl)CS[C@@H]12)c1ccccc1	inactive	inactive
O=C(O)[C@H]1C[C@H](C(=O)O)N1	inactive	inactive
COc1cc2nc(N3CC=[N+](C(=O)c4ccco4)CC3)nc(N)c2cc1OC	inactive	inactive
CN1[C@@H]2CC(OC(=O)[C@@H](CO)c3ccccc3)C[C@H]1[C@H]1O[C@H]12 (stereo not given in full)	inactive	inactive
C[C@@](N)(Cc1ccc(O)cc1)C(=O)O	inactive	inactive
CC(C)NC[C@@H](O)COc1ccc(CCOCC2CC2)cc1	inactive	inactive
CN1CCc2cccc3c2[C@@H]1Cc1ccc(O)c(O)c1-3	inactive	inactive
C[C@@]12CCC(=O)C=C1CC[C@@H]1[C@@H]2[C@H](O)C[C@]2(C)[C@@H]1CC[C@]2(O)C(=O)COC(=O)CCC(=O)O	inactive	inactive
CCOC(=O)C1=C(C)NC(C)=C(C(=O)OC)[C@H]1c1cccc([N+](=O)[O-])c1	inactive	inactive
CC(C)(C)c1ccc(S(=O)(=O)/C=C\C#N)cc1	inactive	inactive
